The full ranking holds about 16,000 sequences; the median of “rpm ratio (pull-down/input)” is about 0.5, and the highest 2% start at about 5.5. Many of the other results were omitted from the sample, so the highest values are more common in it than they were.
The sequences below were run against T1, MBP-FoxP3dN (Mus musculus, UniProt Q99JB6 188-423) (assay: PD-seq (MBP pull-down with sequencing); 20 mM Tris-HCl pH 7.5, 100 mM NaCl, 1.5 mM MgCl2, 0.4 uM protein, 0.1 uM dsDNA library, 30 min, room temperature, amylose pull-down; high values mean tight binding). Conditions: protein: recombinant; tags: His6-MBP; chain copies: 2; dsDNA, one strand shown.
T1 sequence: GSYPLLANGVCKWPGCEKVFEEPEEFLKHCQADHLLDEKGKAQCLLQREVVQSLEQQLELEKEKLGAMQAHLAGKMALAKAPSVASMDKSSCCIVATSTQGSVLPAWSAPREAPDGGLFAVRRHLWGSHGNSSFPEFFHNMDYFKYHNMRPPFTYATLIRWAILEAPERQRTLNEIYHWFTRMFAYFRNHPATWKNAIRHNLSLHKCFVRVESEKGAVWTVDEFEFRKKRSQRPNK
Outline: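 Binding is given as reads-per-million enrichment, pull-down over input, with replicates pooled. The bait was an N-terminus-lacking mouse FoxP3 or FoxP1 fragment with a His6-MBP tag, expressed in E. coli and used at 0.4 µM with 0.1 µM Klenow-filled degenerate double-stranded DNA library for 30 min at room temperature in Tris pH 7.5 buffer with NaCl and MgCl2. Amylose resin pull-down with three washes was followed by proteinase K release, PCR barcoding and Illumina sequencing.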

Row | Sequence | binding signal
1 | GATGATTGTTCTCCCAGCTGATGAATTATTGGAGTCGAGTAAACAAATTTTCCTAATCTTTCTGTTCAAGCGCCATCTAC | 0.296 RPM ratio (pull-down/input)
2 | GATGATTGTTCTCCCAGCTGATGAATTCCCGCATTCGAGTAAACAAATTTTCCTAATCTTTCTGTTCAAGCGCCATCTAC | 5.9 RPM ratio (pull-down/input)
3 | GATGATTGTTCTCCCAGCTGATGAATTTGCATTGTCGAGTAAACAAATTTTCCTAATCTTTCTGTTCAAGCGCCATCTAC | 5.29 RPM ratio (pull-down/input)
4 | GATGATTGTTCTCCCAGCTGATGAATTTCTGCACTCGAGTAAACAAATTTTCCTAATCTTTCTGTTCAAGCGCCATCTAC | 0.475 RPM ratio (pull-down/input)
5 | GATGATTGTTCTCCCAGCTGATGAATTTTGGCATTCGAGTAAACAAATTTTCCTAATCTTTCTGTTCAAGCGCCATCTAC | 5.56 RPM ratio (pull-down/input)
6 | GATGATTGTTCTCCCAGCTGATGAATTCCGTGCCTCGAGTAAACAAATTTTCCTAATCTTTCTGTTCAAGCGCCATCTAC | 0.796 RPM ratio (pull-down/input)
7 | GATGATTGTTCTCCCAGCTGATGAATTCGGCACATCGAGTAAACAAATTTTCCTAATCTTTCTGTTCAAGCGCCATCTAC | 0.778 RPM ratio (pull-down/input)
8 | GATGATTGTTCTCCCAGCTGATGAATTTGAGCATTCGAGTAAACAAATTTTCCTAATCTTTCTGTTCAAGCGCCATCTAC | 5.36 RPM ratio (pull-down/input)
9 | GATGATTGTTCTCCCAGCTGATGAATTTGATTGGTCGAGTAAACAAATTTTCCTAATCTTTCTGTTCAAGCGCCATCTAC | 5.03 RPM ratio (pull-down/input)
10 | GATGATTGTTCTCCCAGCTGATGAATTGCAACCATCGAGTAAACAAATTTTCCTAATCTTTCTGTTCAAGCGCCATCTAC | 4.48 RPM ratio (pull-down/input)
11 | GATGATTGTTCTCCCAGCTGATGAATTCTTCTCATCGAGTAAACAAATTTTCCTAATCTTTCTGTTCAAGCGCCATCTAC | 0.242 RPM ratio (pull-down/input)
12 | GATGATTGTTCTCCCAGCTGATGAATTAGCCGACTCGAGTAAACAAATTTTCCTAATCTTTCTGTTCAAGCGCCATCTAC | 0.205 RPM ratio (pull-down/input)
13 | GATGATTGTTCTCCCAGCTGATGAATTGTGATGATCGAGTAAACAAATTTTCCTAATCTTTCTGTTCAAGCGCCATCTAC | 2.48 RPM ratio (pull-down/input)
14 | GATGATTGTTCTCCCAGCTGATGAATTTATCTCCTCGAGTAAACAAATTTTCCTAATCTTTCTGTTCAAGCGCCATCTAC | 0.631 RPM ratio (pull-down/input)
15 | GATGATTGTTCTCCCAGCTGATGAATTCGTTGCATCGAGTAAACAAATTTTCCTAATCTTTCTGTTCAAGCGCCATCTAC | 2.22 RPM ratio (pull-down/input)
16 | GATGATTGTTCTCCCAGCTGATGAATTATTCCTATCGAGTAAACAAATTTTCCTAATCTTTCTGTTCAAGCGCCATCTAC | 0.365 RPM ratio (pull-down/input)
17 | GATGATTGTTCTCCCAGCTGATGAATTTGAGTTATCGAGTAAACAAATTTTCCTAATCTTTCTGTTCAAGCGCCATCTAC | 0.953 RPM ratio (pull-down/input)
18 | GATGATTGTTCTCCCAGCTGATGAATTAGCTTCTTCGAGTAAACAAATTTTCCTAATCTTTCTGTTCAAGCGCCATCTAC | 0.901 RPM ratio (pull-down/input)
19 | GATGATTGTTCTCCCAGCTGATGAATTATTCGCCTCGAGTAAACAAATTTTCCTAATCTTTCTGTTCAAGCGCCATCTAC | 0.568 RPM ratio (pull-down/input)
20 | GATGATTGTTCTCCCAGCTGATGAATTTCTGTAGTCGAGTAAACAAATTTTCCTAATCTTTCTGTTCAAGCGCCATCTAC | 0.385 RPM ratio (pull-down/input)
21 | GATGATTGTTCTCCCAGCTGATGAATTGTAGCCGTCGAGTAAACAAATTTTCCTAATCTTTCTGTTCAAGCGCCATCTAC | 0.622 RPM ratio (pull-down/input)
22 | GATGATTGTTCTCCCAGCTGATGAATTTCCGCCTTCGAGTAAACAAATTTTCCTAATCTTTCTGTTCAAGCGCCATCTAC | 3.28 RPM ratio (pull-down/input)

Row | Sequence | binding signal
23 | GATGATTGTTCTCCCAGCTGATGAATTTGTTTCTTCGAGTAAACAAATTTTCCTAATCTTTCTGTTCAAGCGCCATCTAC | 6.78 RPM ratio (pull-down/input)
24 | GATGATTGTTCTCCCAGCTGATGAATTTGTGTCGTCGAGTAAACAAATTTTCCTAATCTTTCTGTTCAAGCGCCATCTAC | 5 RPM ratio (pull-down/input)
25 | GATGATTGTTCTCCCAGCTGATGAATTCCAGTGGTCGAGTAAACAAATTTTCCTAATCTTTCTGTTCAAGCGCCATCTAC | 0.415 RPM ratio (pull-down/input)
26 | GATGATTGTTCTCCCAGCTGATGAATTTAAGGCATCGAGTAAACAAATTTTCCTAATCTTTCTGTTCAAGCGCCATCTAC | 0.732 RPM ratio (pull-down/input)
27 | GATGATTGTTCTCCCAGCTGATGAATTTGTGCGCTCGAGTAAACAAATTTTCCTAATCTTTCTGTTCAAGCGCCATCTAC | 1.87 RPM ratio (pull-down/input)
28 | GATGATTGTTCTCCCAGCTGATGAATTTCGCAACTCGAGTAAACAAATTTTCCTAATCTTTCTGTTCAAGCGCCATCTAC | 5.53 RPM ratio (pull-down/input)
29 | GATGATTGTTCTCCCAGCTGATGAATTGGTTGGTTCGAGTAAACAAATTTTCCTAATCTTTCTGTTCAAGCGCCATCTAC | 3.77 RPM ratio (pull-down/input)
30 | GATGATTGTTCTCCCAGCTGATGAATTTATATACTCGAGTAAACAAATTTTCCTAATCTTTCTGTTCAAGCGCCATCTAC | 3.39 RPM ratio (pull-down/input)
31 | GATGATTGTTCTCCCAGCTGATGAATTTTTTAGTTCGAGTAAACAAATTTTCCTAATCTTTCTGTTCAAGCGCCATCTAC | 0.299 RPM ratio (pull-down/input)
32 | GATGATTGTTCTCCCAGCTGATGAATTTGGCATTTCGAGTAAACAAATTTTCCTAATCTTTCTGTTCAAGCGCCATCTAC | 6.16 RPM ratio (pull-down/input)
33 | GATGATTGTTCTCCCAGCTGATGAATTGTAGACATCGAGTAAACAAATTTTCCTAATCTTTCTGTTCAAGCGCCATCTAC | 0.874 RPM ratio (pull-down/input)
34 | GATGATTGTTCTCCCAGCTGATGAATTCGGCATTTCGAGTAAACAAATTTTCCTAATCTTTCTGTTCAAGCGCCATCTAC | 5.91 RPM ratio (pull-down/input)
35 | GATGATTGTTCTCCCAGCTGATGAATTCTGGAATTCGAGTAAACAAATTTTCCTAATCTTTCTGTTCAAGCGCCATCTAC | 0.579 RPM ratio (pull-down/input)
36 | GATGATTGTTCTCCCAGCTGATGAATTACTGTTCTCGAGTAAACAAATTTTCCTAATCTTTCTGTTCAAGCGCCATCTAC | 0.662 RPM ratio (pull-down/input)
37 | GATGATTGTTCTCCCAGCTGATGAATTACTTGTTTCGAGTAAACAAATTTTCCTAATCTTTCTGTTCAAGCGCCATCTAC | 0.804 RPM ratio (pull-down/input)
38 | GATGATTGTTCTCCCAGCTGATGAATTTTGTGTATCGAGTAAACAAATTTTCCTAATCTTTCTGTTCAAGCGCCATCTAC | 6.55 RPM ratio (pull-down/input)
39 | GATGATTGTTCTCCCAGCTGATGAATTAACAACTTCGAGTAAACAAATTTTCCTAATCTTTCTGTTCAAGCGCCATCTAC | 0.722 RPM ratio (pull-down/input)
40 | GATGATTGTTCTCCCAGCTGATGAATTGTTTATGTCGAGTAAACAAATTTTCCTAATCTTTCTGTTCAAGCGCCATCTAC | 7 RPM ratio (pull-down/input)
41 | GATGATTGTTCTCCCAGCTGATGAATTGTGATGTTCGAGTAAACAAATTTTCCTAATCTTTCTGTTCAAGCGCCATCTAC | 4.21 RPM ratio (pull-down/input)
42 | GATGATTGTTCTCCCAGCTGATGAATTGTTTTGTTCGAGTAAACAAATTTTCCTAATCTTTCTGTTCAAGCGCCATCTAC | 4.09 RPM ratio (pull-down/input)
43 | GATGATTGTTCTCCCAGCTGATGAATTAAACCTTTCGAGTAAACAAATTTTCCTAATCTTTCTGTTCAAGCGCCATCTAC | 0.318 RPM ratio (pull-down/input)
